About 83,000 compounds went through this panel and 20% of them were active in at least one assay; those are over-represented in the sample as a whole.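 Compound tested at a single concentration for 48 hours in 96-well plates; a percent growth value below 10 was scored as active.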 Calls of active or inactive are those of the source.
Tests used:
Test in all cases: NCI-60 one-dose screen, 48 h (100 = growth as untreated, 0 = no growth, -100 = all killed)
Conditions in all cases: 10 µM
RPMI-8226 leukemia = tested on: RPMI-8226 leukemia
OVCAR-8 ovarian = tested on: OVCAR-8 ovarian
OVCAR-5 ovarian = tested on: OVCAR-5 ovarian
OVCAR-4 ovarian = tested on: OVCAR-4 ovarian
SK-OV-3 ovarian = tested on: SK-OV-3 ovarian
IGROV1 ovarian = tested on: IGROV1 ovarian
OVCAR-3 ovarian = tested on: OVCAR-3 ovarian
NCI/ADR-RES ovarian = tested on: NCI/ADR-RES ovarian
T-47D breast = tested on: T-47D breast
BT-549 breast = tested on: BT-549 breast
MDA-MB-435 melanoma = tested on: MDA-MB-435 melanoma
MCF7 breast = tested on: MCF7 breast
HCT-116 colon = tested on: HCT-116 colon
KM12 colon = tested on: KM12 colon
HS 578T breast = tested on: HS 578T breast
HCC-2998 colon = tested on: HCC-2998 colon
SW-620 colon = tested on: SW-620 colon

Measured: growth

O=C(C[n+]1ccccc1)c1ccc2ccccc2c1
inactive: RPMI-8226 leukemia 93.4% | OVCAR-8 ovarian 89% | OVCAR-5 ovarian 75.9% | OVCAR-4 ovarian 86.3% | SK-OV-3 ovarian 101% | IGROV1 ovarian 105% | OVCAR-3 ovarian 95% | NCI/ADR-RES ovarian 92% | T-47D breast 87.2% | BT-549 breast 100% | MDA-MB-435 melanoma 102% | MCF7 breast 98.1% | HCT-116 colon 91.2% | KM12 colon 93.1%

COc1cc(/C=N/NC(=O)c2ccccc2Nc2cccc(C(F)(F)F)c2)cc(OC)c1OC
inactive: RPMI-8226 leukemia 236% | OVCAR-8 ovarian 34.3% | OVCAR-5 ovarian 62.1% | SK-OV-3 ovarian 16.1% | HS 578T breast 12.2% | T-47D breast 29.6% | HCT-116 colon 158% | HCC-2998 colon 28.2% | KM12 colon 16.6%
active: OVCAR-4 ovarian 9.6% | IGROV1 ovarian -17.1% | OVCAR-3 ovarian -53.8% | MDA-MB-435 melanoma -34% | MCF7 breast 5.18%

Cc1cc(O)c(C(C)(C)C)cc1Sc1cc(C(C)(C)C)c(O)cc1C
inactive: RPMI-8226 leukemia 12.8% | OVCAR-8 ovarian 73.6% | OVCAR-5 ovarian 90.4% | OVCAR-4 ovarian 28.3% | SK-OV-3 ovarian 65.3% | IGROV1 ovarian 39.1% | OVCAR-3 ovarian 29.3% | NCI/ADR-RES ovarian 30.7% | T-47D breast 18.6% | BT-549 breast 65.9% | MDA-MB-435 melanoma 54.8% | MCF7 breast 34.7% | HCT-116 colon 29% | KM12 colon 47%

Fc1cc(C(F)(F)F)ccc1-c1cncnc1NC1CCCCCC1
inactive: RPMI-8226 leukemia 76.1% | OVCAR-8 ovarian 87.1% | OVCAR-5 ovarian 106% | OVCAR-4 ovarian 85.3% | SK-OV-3 ovarian 101% | OVCAR-3 ovarian 109% | HS 578T breast 102% | NCI/ADR-RES ovarian 91.4% | T-47D breast 91.8% | BT-549 breast 96% | MDA-MB-435 melanoma 104% | SW-620 colon 101% | MCF7 breast 92.3% | HCT-116 colon 95.8% | HCC-2998 colon 107%

N#CSCC1CC(O)(c2ccccc2)CC(c2ccc(Cl)cc2)O1 (centres undefined)
inactive: RPMI-8226 leukemia 18.1% | OVCAR-8 ovarian 66.7% | OVCAR-5 ovarian 101% | OVCAR-4 ovarian 40% | SK-OV-3 ovarian 102% | HS 578T breast 21% | NCI/ADR-RES ovarian 47.2% | T-47D breast 27.4% | MCF7 breast 14.7% | HCT-116 colon 10.1% | HCC-2998 colon 94.9% | KM12 colon 22.3%
active: OVCAR-3 ovarian -36% | BT-549 breast -11.5% | MDA-MB-435 melanoma 3.01% | SW-620 colon -53.5%

O=C(Nc1ccc(Cl)c([N+](=O)[O-])c1)Nc1nc2ccccc2s1
active: RPMI-8226 leukemia 7.17%
inactive: OVCAR-8 ovarian 85.3% | OVCAR-5 ovarian 103% | OVCAR-4 ovarian 67.1% | SK-OV-3 ovarian 84.9% | OVCAR-3 ovarian 79.5% | HS 578T breast 103% | NCI/ADR-RES ovarian 80.9% | T-47D breast 36.8% | BT-549 breast 88.3% | MDA-MB-435 melanoma 89.4% | SW-620 colon 99.4% | MCF7 breast 79% | HCT-116 colon 66.3% | HCC-2998 colon 86.3%

CC(=O)c1cc(Br)ccc1O
inactive: RPMI-8226 leukemia 105% | OVCAR-8 ovarian 112% | OVCAR-5 ovarian 92.3% | OVCAR-4 ovarian 105% | SK-OV-3 ovarian 126% | OVCAR-3 ovarian 118% | HS 578T breast 108% | NCI/ADR-RES ovarian 107% | T-47D breast 114% | BT-549 breast 110% | MDA-MB-435 melanoma 99.1% | SW-620 colon 102% | MCF7 breast 102% | HCT-116 colon 112% | HCC-2998 colon 101% | KM12 colon 102%

COc1cc([C@@H]2c3cc4c(cc3C(Br)[C@H]3COC(=O)[C@H]23)OCO4)cc(OC)c1OC (some centres undefined)
inactive: OVCAR-5 ovarian 24.7% | OVCAR-4 ovarian 17.3% | T-47D breast 31.3%
active: RPMI-8226 leukemia -25.8% | OVCAR-8 ovarian -27.5% | SK-OV-3 ovarian -18.4% | IGROV1 ovarian -21% | OVCAR-3 ovarian -81.5% | NCI/ADR-RES ovarian -45.9% | BT-549 breast -12.7% | MDA-MB-435 melanoma -42% | MCF7 breast -10.4% | HCT-116 colon -34.7% | KM12 colon -81.3%

CCCN(CCC)CCC(O)c1cc2c(c3ccccc13)CCCC2 (centres undefined)
inactive: RPMI-8226 leukemia 86.1% | OVCAR-8 ovarian 102% | OVCAR-5 ovarian 84.9% | OVCAR-4 ovarian 103% | SK-OV-3 ovarian 90.1% | IGROV1 ovarian 77.8% | HS 578T breast 88% | NCI/ADR-RES ovarian 83.3% | T-47D breast 68.9% | BT-549 breast 92.5% | MDA-MB-435 melanoma 97.7% | SW-620 colon 94.1% | MCF7 breast 82.4% | HCT-116 colon 70.3% | HCC-2998 colon 87.6% | KM12 colon 101%

COC(=O)c1ccc(=O)oc1
inactive: RPMI-8226 leukemia 93.7% | OVCAR-8 ovarian 104% | OVCAR-5 ovarian 89.1% | OVCAR-4 ovarian 102% | SK-OV-3 ovarian 107% | IGROV1 ovarian 112% | OVCAR-3 ovarian 116% | NCI/ADR-RES ovarian 97.1% | T-47D breast 96.3% | BT-549 breast 104% | MDA-MB-435 melanoma 106% | MCF7 breast 100% | HCT-116 colon 97.7% | KM12 colon 104%

CCCCN(CCCC)CCCCCCCCC(O)c1cc2ccccc2c2ccccc12 (centres undefined)
inactive: OVCAR-8 ovarian 49.4% | OVCAR-5 ovarian 74.8% | OVCAR-4 ovarian 46.2% | SK-OV-3 ovarian 80.7% | IGROV1 ovarian 44.8% | HS 578T breast 73.7% | NCI/ADR-RES ovarian 54.6% | T-47D breast 31.7% | BT-549 breast 67.5% | MDA-MB-435 melanoma 67.3% | SW-620 colon 66.6% | MCF7 breast 28.7% | HCT-116 colon 22.7% | HCC-2998 colon 61.5% | KM12 colon 40.9%
active: RPMI-8226 leukemia -7.55%

CC(C)(C)c1ccc(N2CSC(=S)N(c3ccc(C(C)(C)C)cc3)C2)cc1
inactive: RPMI-8226 leukemia 76.5% | OVCAR-8 ovarian 107% | OVCAR-5 ovarian 101% | OVCAR-4 ovarian 98.3% | SK-OV-3 ovarian 94.1% | OVCAR-3 ovarian 109% | HS 578T breast 112% | NCI/ADR-RES ovarian 96.1% | T-47D breast 81.4% | BT-549 breast 98.9% | MDA-MB-435 melanoma 99.7% | SW-620 colon 106% | MCF7 breast 91.7% | HCT-116 colon 91.8% | HCC-2998 colon 96.4% | KM12 colon 96.7%

N#CCCN1C/C(=C/c2ccc(Br)cc2)C(=O)/C(=C/c2ccc(Br)cc2)C1
active: RPMI-8226 leukemia -14% | OVCAR-8 ovarian -17.3% | OVCAR-5 ovarian 2.15% | OVCAR-4 ovarian 0.905% | SK-OV-3 ovarian 9.84% | OVCAR-3 ovarian -65.2% | T-47D breast 6.33% | BT-549 breast -23.3% | MDA-MB-435 melanoma -43.3% | SW-620 colon -53.7% | MCF7 breast 0.16% | HCT-116 colon -50.8% | HCC-2998 colon -87.4%
inactive: HS 578T breast 12.4% | NCI/ADR-RES ovarian 16.8%

S=c1[nH]ccn1-c1c(Cl)cccc1Cl
inactive: RPMI-8226 leukemia 89% | OVCAR-8 ovarian 103% | OVCAR-5 ovarian 107% | OVCAR-4 ovarian 97.1% | SK-OV-3 ovarian 102% | OVCAR-3 ovarian 111% | HS 578T breast 109% | NCI/ADR-RES ovarian 102% | T-47D breast 91.2% | BT-549 breast 88.9% | MDA-MB-435 melanoma 97.3% | SW-620 colon 106% | MCF7 breast 97.8% | HCT-116 colon 93.9% | HCC-2998 colon 99.5% | KM12 colon 104%

CCN(CC)CCSCCCNc1c2ccc(Cl)cc2nc2ccc(OC)cc12
active: RPMI-8226 leukemia -22.9% | OVCAR-8 ovarian -29.3% | OVCAR-5 ovarian -16.7% | OVCAR-4 ovarian -34.1% | SK-OV-3 ovarian -1.76% | IGROV1 ovarian -18.7% | HS 578T breast 6.72% | T-47D breast -32.8% | BT-549 breast 5.29% | MDA-MB-435 melanoma -94.7% | SW-620 colon -23.7% | MCF7 breast -33% | HCT-116 colon -55.9% | HCC-2998 colon -73.2% | KM12 colon -10.9%

O=C(O)CCCCSc1ncnc2nc[nH]c12
inactive: RPMI-8226 leukemia 108% | OVCAR-8 ovarian 98.3% | OVCAR-5 ovarian 102% | OVCAR-4 ovarian 116% | SK-OV-3 ovarian 92.9% | OVCAR-3 ovarian 100% | HS 578T breast 122% | NCI/ADR-RES ovarian 107% | T-47D breast 97.2% | BT-549 breast 106% | MDA-MB-435 melanoma 99.3% | SW-620 colon 109% | MCF7 breast 99.2% | HCT-116 colon 103% | HCC-2998 colon 108% | KM12 colon 102%

Nc1ncnc2[nH]c(=O)[nH]c12
inactive: RPMI-8226 leukemia 195% | OVCAR-8 ovarian 93.3% | OVCAR-5 ovarian 87.9% | OVCAR-4 ovarian 96.7% | SK-OV-3 ovarian 110% | OVCAR-3 ovarian 98.4% | HS 578T breast 144% | NCI/ADR-RES ovarian 107% | T-47D breast 94.2% | BT-549 breast 122% | MDA-MB-435 melanoma 96.4% | SW-620 colon 110% | MCF7 breast 100% | HCT-116 colon 91.3% | HCC-2998 colon 111% | KM12 colon 99.8%

COc1cc(OC)cc(-c2cncn2-c2ccc(-c3nc4cc(OC)cc(OC)c4s3)cc2)c1
active: MDA-MB-435 melanoma -16.3%
inactive: RPMI-8226 leukemia 44.6% | OVCAR-8 ovarian 80.7% | OVCAR-5 ovarian 99.9% | SK-OV-3 ovarian 70.5% | IGROV1 ovarian 56.1% | OVCAR-3 ovarian 20.3% | HS 578T breast 50.3% | NCI/ADR-RES ovarian 21.2% | T-47D breast 62.8% | BT-549 breast 46.6% | SW-620 colon 48.2% | MCF7 breast 20.9% | HCT-116 colon 36.8% | HCC-2998 colon 70.2% | KM12 colon 38.5%

CN1CCC2(CC1)NC(=O)c1c(c3ccc(Cl)c(Cl)c3n1C)C2C#N (centres undefined)
active: HCC-2998 colon -1.84%
inactive: RPMI-8226 leukemia 80.4% | OVCAR-8 ovarian 80.8% | OVCAR-5 ovarian 67.7% | SK-OV-3 ovarian 86.1% | IGROV1 ovarian 73.4% | OVCAR-3 ovarian 76% | HS 578T breast 71.1% | NCI/ADR-RES ovarian 82.4% | T-47D breast 81.3% | BT-549 breast 84.9% | MDA-MB-435 melanoma 49.2% | SW-620 colon 83.9% | MCF7 breast 28.5% | HCT-116 colon 43%
